We go through six compounds from ChEMBL document CHEMBL1961873, “Compounds: GSK PKIS; Assays: Nanosyn kinase panel” (2012).

Test [1] deals with Tyrosine-protein kinase CSK (Homo sapiens) (UniProt P41240). The conditions noted are these: at 1 µM.
Test [2] deals with T1, Discoidin domain-containing receptor 2 (Homo sapiens) (UniProt Q16832).
T1 sequence (whole entry): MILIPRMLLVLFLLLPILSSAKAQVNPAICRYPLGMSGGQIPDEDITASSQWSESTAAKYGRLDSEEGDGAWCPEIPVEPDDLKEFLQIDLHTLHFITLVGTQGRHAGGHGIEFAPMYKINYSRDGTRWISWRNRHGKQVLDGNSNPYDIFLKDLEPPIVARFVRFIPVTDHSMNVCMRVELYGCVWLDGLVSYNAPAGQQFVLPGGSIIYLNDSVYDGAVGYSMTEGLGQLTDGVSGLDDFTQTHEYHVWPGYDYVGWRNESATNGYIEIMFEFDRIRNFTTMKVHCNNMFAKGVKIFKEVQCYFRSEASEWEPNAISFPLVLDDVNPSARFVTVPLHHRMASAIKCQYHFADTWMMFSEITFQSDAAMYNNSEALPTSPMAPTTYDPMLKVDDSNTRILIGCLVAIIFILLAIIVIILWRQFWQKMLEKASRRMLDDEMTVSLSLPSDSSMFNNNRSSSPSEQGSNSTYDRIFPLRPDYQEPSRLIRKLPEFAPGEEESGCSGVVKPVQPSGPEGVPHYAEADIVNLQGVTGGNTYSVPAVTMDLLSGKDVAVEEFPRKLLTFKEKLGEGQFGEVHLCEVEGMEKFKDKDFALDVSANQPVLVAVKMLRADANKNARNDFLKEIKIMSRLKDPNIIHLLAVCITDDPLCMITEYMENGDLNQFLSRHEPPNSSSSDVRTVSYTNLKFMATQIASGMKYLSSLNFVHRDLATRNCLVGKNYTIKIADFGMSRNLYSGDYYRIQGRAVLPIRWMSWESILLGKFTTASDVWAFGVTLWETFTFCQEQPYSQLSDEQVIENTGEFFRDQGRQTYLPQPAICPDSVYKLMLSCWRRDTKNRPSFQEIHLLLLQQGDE
The conditions noted are these: at 0.1 µM.

Test [3] has as its target T1, Discoidin domain-containing receptor 2 (Homo sapiens). The conditions noted are these: at 1 µM.
Test [4] deals with Epidermal growth factor receptor (Homo sapiens) (UniProt P00533). The conditions noted are these: at 0.1 µM.
Epidermal growth factor receptor (Homo sapiens), sequence (P00533 whole entry): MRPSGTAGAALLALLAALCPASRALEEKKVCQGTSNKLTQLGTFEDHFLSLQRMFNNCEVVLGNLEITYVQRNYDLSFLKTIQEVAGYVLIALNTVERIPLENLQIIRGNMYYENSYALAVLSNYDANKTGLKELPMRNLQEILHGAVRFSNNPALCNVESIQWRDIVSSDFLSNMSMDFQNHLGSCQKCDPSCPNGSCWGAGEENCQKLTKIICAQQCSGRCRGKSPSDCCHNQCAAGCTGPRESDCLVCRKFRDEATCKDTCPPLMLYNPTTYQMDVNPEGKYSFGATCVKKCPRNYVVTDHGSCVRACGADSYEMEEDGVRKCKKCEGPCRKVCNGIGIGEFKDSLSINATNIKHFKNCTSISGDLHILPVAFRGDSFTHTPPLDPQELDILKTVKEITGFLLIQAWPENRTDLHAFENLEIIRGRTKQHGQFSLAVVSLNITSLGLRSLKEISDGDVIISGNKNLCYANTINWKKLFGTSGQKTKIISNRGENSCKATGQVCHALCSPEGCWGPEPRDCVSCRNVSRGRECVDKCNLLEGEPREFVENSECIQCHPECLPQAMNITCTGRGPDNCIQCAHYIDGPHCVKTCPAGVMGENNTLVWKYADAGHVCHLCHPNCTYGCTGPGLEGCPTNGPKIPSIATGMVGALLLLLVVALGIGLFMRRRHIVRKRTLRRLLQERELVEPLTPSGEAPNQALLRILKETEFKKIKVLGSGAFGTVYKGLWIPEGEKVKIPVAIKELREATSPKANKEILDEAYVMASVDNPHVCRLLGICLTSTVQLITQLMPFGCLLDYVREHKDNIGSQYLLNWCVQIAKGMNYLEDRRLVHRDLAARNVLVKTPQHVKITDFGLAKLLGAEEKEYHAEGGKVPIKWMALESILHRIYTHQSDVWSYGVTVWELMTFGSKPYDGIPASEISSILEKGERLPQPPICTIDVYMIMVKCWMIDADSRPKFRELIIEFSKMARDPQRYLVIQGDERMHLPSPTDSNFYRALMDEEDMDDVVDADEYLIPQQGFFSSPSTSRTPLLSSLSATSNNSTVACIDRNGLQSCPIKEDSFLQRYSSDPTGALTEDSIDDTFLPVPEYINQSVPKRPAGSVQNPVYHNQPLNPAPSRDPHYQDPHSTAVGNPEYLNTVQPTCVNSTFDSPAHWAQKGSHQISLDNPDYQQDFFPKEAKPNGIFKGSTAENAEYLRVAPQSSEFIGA
Test [5] has the same target. The conditions noted are these: at 1 µM.
The test system of test [6] is Epidermal growth factor receptor (Homo sapiens), P00533 [L858R]. The conditions noted are these: at 0.1 µM.
For test [7] the test system is unchanged. The conditions noted are these: at 1 µM.
The test system of test [8] is Epidermal growth factor receptor (Homo sapiens), P00533 [L861Q]. The conditions noted are these: at 0.1 µM.
Epidermal growth factor receptor (Homo sapiens), P00533 [L861Q], sequence (P00533 whole entry L861Q): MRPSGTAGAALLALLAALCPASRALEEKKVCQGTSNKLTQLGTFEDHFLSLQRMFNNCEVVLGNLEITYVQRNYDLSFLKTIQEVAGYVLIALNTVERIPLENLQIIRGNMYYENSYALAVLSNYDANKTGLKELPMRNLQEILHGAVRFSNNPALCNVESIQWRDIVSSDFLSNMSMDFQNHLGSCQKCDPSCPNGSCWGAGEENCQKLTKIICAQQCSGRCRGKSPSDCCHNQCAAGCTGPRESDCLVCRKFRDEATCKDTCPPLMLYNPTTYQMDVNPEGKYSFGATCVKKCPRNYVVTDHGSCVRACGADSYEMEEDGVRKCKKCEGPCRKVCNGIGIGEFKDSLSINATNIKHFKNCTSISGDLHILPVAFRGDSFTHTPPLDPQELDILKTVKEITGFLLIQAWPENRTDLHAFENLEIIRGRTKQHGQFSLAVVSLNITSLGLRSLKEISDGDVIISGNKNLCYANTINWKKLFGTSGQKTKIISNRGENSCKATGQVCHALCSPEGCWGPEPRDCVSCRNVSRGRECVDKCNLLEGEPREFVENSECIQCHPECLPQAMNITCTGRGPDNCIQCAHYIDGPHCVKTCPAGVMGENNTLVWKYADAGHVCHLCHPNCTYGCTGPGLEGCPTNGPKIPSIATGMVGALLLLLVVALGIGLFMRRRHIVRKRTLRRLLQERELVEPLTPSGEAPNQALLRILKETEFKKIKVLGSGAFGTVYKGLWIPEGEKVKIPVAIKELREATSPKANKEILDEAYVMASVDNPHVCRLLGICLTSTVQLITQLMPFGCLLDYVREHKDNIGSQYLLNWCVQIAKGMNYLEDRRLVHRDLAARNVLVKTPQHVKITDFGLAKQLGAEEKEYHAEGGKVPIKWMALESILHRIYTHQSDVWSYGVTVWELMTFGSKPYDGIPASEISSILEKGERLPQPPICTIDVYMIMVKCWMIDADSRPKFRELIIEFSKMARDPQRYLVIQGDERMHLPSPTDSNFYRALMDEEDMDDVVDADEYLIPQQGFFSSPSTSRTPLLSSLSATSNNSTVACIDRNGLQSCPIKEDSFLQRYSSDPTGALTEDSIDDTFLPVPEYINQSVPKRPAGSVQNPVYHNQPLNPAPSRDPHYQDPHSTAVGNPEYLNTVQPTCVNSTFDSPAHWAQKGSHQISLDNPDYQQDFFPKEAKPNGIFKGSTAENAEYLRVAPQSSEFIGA
Test [9] shares this test system. The conditions noted are these: at 1 µM.
Test [10] relates to Epidermal growth factor receptor (Homo sapiens), P00533 [T790M]. The conditions noted are these: at 0.1 µM.
The test system is the same in test [11]. The conditions noted are these: at 1 µM.
In test [12] the test system is Epidermal growth factor receptor (Homo sapiens), P00533 [L858R,T790M]. The conditions noted are these: at 0.1 µM.
Epidermal growth factor receptor (Homo sapiens), P00533 [L858R,T790M], sequence (P00533 whole entry T790M/L858R, looked up): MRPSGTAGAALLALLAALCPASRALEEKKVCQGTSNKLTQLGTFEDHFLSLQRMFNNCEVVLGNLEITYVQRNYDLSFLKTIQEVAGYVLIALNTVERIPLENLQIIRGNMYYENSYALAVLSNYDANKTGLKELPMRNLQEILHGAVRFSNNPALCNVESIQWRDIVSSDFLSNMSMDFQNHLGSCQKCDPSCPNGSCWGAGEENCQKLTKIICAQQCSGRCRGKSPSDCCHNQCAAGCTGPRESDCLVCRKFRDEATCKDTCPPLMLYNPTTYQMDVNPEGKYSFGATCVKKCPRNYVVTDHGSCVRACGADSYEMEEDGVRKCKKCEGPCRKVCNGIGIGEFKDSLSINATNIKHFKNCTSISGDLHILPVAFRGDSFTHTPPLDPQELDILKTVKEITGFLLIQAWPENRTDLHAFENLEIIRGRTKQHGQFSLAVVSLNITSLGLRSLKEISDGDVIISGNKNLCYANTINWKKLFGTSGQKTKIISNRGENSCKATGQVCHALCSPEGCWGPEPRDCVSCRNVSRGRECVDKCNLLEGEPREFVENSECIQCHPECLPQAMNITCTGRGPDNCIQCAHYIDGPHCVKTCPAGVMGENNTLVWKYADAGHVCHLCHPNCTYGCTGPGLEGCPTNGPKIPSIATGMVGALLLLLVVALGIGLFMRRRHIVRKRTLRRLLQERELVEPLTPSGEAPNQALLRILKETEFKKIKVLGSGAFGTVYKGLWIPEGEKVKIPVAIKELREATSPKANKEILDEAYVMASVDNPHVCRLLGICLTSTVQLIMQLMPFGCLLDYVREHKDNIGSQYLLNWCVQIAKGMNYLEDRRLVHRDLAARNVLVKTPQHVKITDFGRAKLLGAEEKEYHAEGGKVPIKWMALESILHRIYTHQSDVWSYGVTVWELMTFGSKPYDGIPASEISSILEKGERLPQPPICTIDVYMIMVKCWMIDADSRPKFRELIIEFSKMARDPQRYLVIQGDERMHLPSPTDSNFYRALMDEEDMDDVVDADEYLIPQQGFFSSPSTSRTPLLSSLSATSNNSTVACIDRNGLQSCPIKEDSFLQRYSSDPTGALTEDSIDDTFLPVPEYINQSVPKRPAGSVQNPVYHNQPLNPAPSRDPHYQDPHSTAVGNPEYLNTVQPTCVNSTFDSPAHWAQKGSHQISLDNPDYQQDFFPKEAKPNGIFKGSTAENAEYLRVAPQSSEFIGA
Test [13] has the same test system. The conditions noted are these: at 1 µM.
Test [14] addresses Ephrin type-A receptor 2 (Homo sapiens) (UniProt P29317). The conditions noted are these: at 0.1 µM.
The target is the same in test [15]. The conditions noted are these: at 1 µM.
Test [16] has as its target T2, Ephrin type-A receptor 3 (Homo sapiens) (UniProt P29320).
T2 sequence (whole entry): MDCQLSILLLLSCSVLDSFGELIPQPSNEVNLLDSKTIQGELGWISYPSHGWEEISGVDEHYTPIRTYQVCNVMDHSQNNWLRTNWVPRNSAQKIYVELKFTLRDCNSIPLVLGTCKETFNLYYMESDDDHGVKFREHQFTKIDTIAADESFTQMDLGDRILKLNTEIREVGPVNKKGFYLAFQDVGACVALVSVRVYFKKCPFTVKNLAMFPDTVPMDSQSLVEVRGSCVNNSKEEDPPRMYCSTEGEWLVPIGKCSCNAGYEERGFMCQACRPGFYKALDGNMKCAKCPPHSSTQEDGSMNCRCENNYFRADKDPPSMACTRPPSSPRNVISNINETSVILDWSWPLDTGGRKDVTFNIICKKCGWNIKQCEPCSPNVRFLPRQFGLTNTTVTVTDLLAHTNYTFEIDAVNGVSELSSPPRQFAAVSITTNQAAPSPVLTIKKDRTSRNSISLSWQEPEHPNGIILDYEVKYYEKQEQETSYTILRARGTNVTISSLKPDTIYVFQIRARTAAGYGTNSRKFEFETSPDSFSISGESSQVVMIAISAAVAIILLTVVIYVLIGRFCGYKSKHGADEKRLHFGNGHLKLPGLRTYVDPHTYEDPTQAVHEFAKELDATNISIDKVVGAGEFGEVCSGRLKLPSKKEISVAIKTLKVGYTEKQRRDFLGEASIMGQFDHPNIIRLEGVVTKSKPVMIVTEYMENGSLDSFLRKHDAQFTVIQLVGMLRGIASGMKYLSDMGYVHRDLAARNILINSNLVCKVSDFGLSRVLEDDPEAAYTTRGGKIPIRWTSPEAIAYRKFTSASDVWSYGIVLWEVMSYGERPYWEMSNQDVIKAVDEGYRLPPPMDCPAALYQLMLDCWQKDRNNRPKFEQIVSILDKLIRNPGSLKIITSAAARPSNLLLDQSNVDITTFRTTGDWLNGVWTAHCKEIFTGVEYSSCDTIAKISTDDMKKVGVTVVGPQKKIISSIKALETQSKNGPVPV
The conditions noted are these: at 0.1 µM.

Test [17] deals with T2, Ephrin type-A receptor 3 (Homo sapiens). The conditions noted are these: at 1 µM.
In test [18] the target is Ephrin type-A receptor 4 (Homo sapiens) (UniProt P54764). The conditions noted are these: at 0.1 µM.
Ephrin type-A receptor 4 (Homo sapiens), sequence (P54764 whole entry): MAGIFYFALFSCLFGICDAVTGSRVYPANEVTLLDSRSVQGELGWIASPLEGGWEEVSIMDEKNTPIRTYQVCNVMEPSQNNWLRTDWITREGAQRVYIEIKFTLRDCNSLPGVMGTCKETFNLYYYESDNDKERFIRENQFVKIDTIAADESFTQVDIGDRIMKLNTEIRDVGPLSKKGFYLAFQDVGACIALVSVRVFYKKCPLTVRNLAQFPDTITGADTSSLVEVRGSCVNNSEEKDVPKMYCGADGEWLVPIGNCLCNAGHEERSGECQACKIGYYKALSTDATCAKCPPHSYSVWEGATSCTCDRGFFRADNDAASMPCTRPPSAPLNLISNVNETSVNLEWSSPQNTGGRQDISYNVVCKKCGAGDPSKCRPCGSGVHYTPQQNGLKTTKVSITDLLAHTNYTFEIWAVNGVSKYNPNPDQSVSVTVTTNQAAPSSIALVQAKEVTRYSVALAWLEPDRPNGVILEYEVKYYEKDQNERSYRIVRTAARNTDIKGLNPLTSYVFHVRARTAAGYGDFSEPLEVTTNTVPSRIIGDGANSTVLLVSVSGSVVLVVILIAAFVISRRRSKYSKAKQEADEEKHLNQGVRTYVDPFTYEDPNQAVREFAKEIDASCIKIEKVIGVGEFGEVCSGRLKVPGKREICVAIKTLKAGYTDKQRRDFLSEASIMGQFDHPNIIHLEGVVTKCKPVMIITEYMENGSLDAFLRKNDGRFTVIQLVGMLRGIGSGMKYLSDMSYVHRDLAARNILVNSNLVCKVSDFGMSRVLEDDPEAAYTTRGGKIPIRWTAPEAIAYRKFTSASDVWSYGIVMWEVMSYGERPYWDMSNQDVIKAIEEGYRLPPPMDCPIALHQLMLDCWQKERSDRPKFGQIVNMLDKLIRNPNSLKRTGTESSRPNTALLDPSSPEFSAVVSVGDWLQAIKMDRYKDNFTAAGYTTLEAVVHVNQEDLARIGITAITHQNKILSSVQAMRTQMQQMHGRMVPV
For test [19] the target is unchanged. The conditions noted are these: at 1 µM.
The target of test [20] is T3, Ephrin type-B receptor 2 (Homo sapiens) (UniProt P29323).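 Further: reported as mean inhibition of EPHB2, from the GSK PKIS dataset.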
T3 sequence (whole entry): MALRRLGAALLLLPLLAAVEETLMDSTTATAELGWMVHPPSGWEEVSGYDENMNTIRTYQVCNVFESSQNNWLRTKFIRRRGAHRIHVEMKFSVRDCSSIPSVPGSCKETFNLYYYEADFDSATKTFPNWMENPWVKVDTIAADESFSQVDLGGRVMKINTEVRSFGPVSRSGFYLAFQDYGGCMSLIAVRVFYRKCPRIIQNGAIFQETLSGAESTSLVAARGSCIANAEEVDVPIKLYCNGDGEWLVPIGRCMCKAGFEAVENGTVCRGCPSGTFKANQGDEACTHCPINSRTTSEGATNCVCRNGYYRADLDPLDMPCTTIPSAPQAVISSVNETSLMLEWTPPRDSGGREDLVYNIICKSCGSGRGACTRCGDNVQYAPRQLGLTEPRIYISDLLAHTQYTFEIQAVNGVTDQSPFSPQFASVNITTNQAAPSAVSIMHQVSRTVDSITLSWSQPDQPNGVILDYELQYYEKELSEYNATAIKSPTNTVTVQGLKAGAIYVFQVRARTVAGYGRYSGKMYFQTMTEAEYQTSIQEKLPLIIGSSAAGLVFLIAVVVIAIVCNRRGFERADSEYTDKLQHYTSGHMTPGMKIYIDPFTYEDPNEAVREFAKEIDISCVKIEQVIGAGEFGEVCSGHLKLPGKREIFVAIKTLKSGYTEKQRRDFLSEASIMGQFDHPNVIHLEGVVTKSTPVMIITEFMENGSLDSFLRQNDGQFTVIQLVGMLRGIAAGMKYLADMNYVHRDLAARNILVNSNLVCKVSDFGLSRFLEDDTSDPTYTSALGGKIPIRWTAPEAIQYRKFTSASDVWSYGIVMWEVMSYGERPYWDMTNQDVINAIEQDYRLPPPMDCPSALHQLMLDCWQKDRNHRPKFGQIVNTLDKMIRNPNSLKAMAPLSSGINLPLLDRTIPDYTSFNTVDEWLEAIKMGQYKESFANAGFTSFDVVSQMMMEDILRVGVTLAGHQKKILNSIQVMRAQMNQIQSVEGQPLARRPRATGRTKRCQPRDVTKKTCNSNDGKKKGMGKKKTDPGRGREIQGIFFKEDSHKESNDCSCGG
The conditions noted are these: at 0.1 µM.

Tyrosine-protein kinase CSK (Homo sapiens), sequence (P41240 2-450 limits assumed): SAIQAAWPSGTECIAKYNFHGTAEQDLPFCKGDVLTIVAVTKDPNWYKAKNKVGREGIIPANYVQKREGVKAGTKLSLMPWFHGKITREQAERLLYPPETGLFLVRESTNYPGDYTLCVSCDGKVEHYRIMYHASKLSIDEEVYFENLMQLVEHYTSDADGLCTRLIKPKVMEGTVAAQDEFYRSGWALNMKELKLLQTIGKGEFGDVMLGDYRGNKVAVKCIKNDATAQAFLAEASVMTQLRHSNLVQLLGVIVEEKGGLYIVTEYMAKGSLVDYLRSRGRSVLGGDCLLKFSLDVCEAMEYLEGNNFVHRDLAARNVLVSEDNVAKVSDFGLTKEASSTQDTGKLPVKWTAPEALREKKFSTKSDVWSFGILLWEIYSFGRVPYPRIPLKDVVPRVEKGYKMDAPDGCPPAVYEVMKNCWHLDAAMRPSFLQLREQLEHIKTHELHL

The inhibition is the change of the read-out against control, counted positive when it falls. Regarding `CN(C)c1cc2c(Nc3ccc4nc(Cc5ccccc5)[nH]c4c3)ncnc2cn1`, the inhibition in test [1] was 55.3%; in [2], 3.16%; in test [3], 7.23%; in [4], 66.6%; in test [5] it was 77.6%; in test [6] it was 16.1%. Further, the inhibition in [7] was found to be 48.1%; in test [8] it was 27.3%; in [9], 40.3%; in test [10], 3.48%; in [11] it was 6.78%; in [12], 3.54%. Also, the inhibition in [13] was 7%; in test [14], 2.13%; in test [15], 2.37%; in [16], 7.81%; in [17] it was 5.67%; in test [18], 11.6%. In addition, the inhibition came to 15.2% in [19] and 9.32% in test [20].

On to `CCn1c(-c2nonc2N)nc2cncc(C(=O)N3CCNCC3)c21`, for which the inhibition in [1] is 4.45%; in test [2], 1.63%; in [3], 1.68%; in test [4] it was 1.08%; in [5], 2.62%; in test [6] it was 3.95%. Moreover, the inhibition amounted to 3.98% in test [7]; 3.22% in test [8]; 5.49% in test [9]; 2.68% in test [10]; 3.72% in [11]; 0.98% in test [12]. Further, the inhibition in test [13] is 3.56%; in test [14] it was 1.29%; in test [15], 1.16%; in test [16] it was 3.57%; in test [17] it was 2.79%; in test [18], 9.14%. The inhibition in test [19] came to 11.3%; in test [20], 10.1%.

On to `CCCN1CCC=C(c2ccc(Nc3nc(Nc4ccccc4C(N)=O)c4cc[nH]c4n3)c(C)c2)C1`, for which the inhibition stood at 1.79% in test [1]; 1.12% in test [2]; 3.26% in test [3]; 3.3% in test [4]; 8.18% in test [5]; 0.06% in [6]. For the same compound, the inhibition amounted to 9.35% in test [7]; 1.44% in test [8]; 6.61% in test [9]; 2.92% in test [10]; 25.1% in [11]; 7.32% in [12]. Also, the inhibition was 51.6% in test [13]; 1.69% in test [14]; -0.07% in [15]; 3.53% in test [16]; 2.81% in test [17]; 5.85% in [18]. Also, the inhibition in test [19] was 10.8%; in test [20], 8.59%.

Turning to `CC(C)=Cc1cccc2c1/C(=N/Nc1ccc(S(N)(=O)=O)cc1)C(=O)N2`, the inhibition in test [1] is 1.41%; in test [2], 0.85%; in test [3], 7.39%; in [4], 2.03%; in test [5], 5.14%; in test [6], 1.48%. Moreover, the inhibition in test [7] is 9.14%; in test [8], 1.19%; in [9], 3.55%; in test [10], 1.38%; in test [11] it was 1.05%; in test [12] it was 2.29%. For the same compound, the inhibition in test [13] came out at 2.58%; in test [14], 0.83%; in test [15], 3.1%; in test [16] it was 2.78%; in test [17], 3.12%; in test [18], 4.39%. Further, the inhibition in test [19] is 11%; in test [20], 1.72%.

`CCc1cccc(NC(=O)Nc2ccc(Oc3ccc4nc(NC(=O)OC)[nH]c4c3)cc2)c1`: the inhibition in test [1] is 3.75%; in [2], 78%; in test [3], 80.2%; in test [4], 8%; in test [5], 7.33%; in test [6] it was 2.52%. In addition, the inhibition in test [7] turned out to be 5.42%; in test [8], 0.96%; in [9] it was 2.05%; in test [10], 1.06%; in [11], 1.6%; in test [12], 3.59%. Further, the inhibition was 4.31% in test [13]; 49.4% in test [14]; 65.7% in [15]; 13.9% in test [16]; 10.1% in test [17]; 52.3% in test [18]. Besides, the figures for the inhibition in test [19] and in test [20] were 72.3% and 44.5%, respectively.

In the case of `Nc1ncnc2occ(-c3ccc(NC(=O)Nc4cc(C(F)(F)F)cc(C(F)(F)F)c4)cc3)c12`, the inhibition worked out at 20.6% in [1]; 67.7% in test [2]; 84.4% in [3]; 0.56% in test [4]; 0.39% in [5]; 1.34% in [6]. The inhibition in [7] was -2.77%; in test [8] it was 2.29%; in [9], -2.09%; in test [10] it was 1.48%; in test [11] it was -2.28%; in test [12], -1.98%. Also, the inhibition was 0.18% in test [13]; 7.28% in test [14]; 42% in test [15]; 6.5% in test [16]; 14.6% in test [17]; 8.44% in test [18]. The inhibition stood at 44.5% in test [19] and 22% in [20].
